Bioassay records: PubChem BioAssay, Johns Hopkins Ion Channel Center
KCNQ2 inh: rat KCNQ2 potassium channel inhibitors, primary screen, cell-based, CHO-K1, FluxOR thallium flux, B-score; Potassium voltage-gated channel subfamily KQT member 2 (Rattus norvegicus), O88943; 20 min; stronger effect = lower value; B-score at 10 µM; 1.1% of 310,000 active; AID 2156, 2009;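 active = fluorescence ratio B-score at most minus 3 library SDs, with starting brightness B-score within 2 library SDs, cut at about -5.5 in these data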
Target sequence (O88943 whole entry, looked up): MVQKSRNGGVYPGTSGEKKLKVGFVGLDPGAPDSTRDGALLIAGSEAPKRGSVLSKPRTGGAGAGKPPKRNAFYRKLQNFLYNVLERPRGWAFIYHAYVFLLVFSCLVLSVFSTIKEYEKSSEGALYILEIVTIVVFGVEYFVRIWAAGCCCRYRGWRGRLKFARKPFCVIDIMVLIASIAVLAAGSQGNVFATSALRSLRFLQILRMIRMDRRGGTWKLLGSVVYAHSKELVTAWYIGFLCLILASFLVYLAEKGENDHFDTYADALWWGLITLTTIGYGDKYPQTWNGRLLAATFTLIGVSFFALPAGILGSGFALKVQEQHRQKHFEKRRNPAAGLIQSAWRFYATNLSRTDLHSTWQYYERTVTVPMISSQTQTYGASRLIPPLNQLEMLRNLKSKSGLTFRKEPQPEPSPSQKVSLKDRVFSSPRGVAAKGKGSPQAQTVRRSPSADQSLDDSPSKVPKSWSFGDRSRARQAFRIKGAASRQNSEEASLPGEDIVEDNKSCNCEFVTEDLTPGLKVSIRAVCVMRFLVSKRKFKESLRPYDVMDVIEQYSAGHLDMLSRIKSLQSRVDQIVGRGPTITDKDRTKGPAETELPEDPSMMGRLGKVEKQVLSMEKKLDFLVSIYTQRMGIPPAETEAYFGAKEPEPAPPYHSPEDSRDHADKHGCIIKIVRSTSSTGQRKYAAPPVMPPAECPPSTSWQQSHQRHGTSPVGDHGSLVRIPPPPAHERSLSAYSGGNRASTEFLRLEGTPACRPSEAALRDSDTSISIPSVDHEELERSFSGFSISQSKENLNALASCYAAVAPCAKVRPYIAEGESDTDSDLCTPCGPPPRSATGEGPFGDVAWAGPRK
KCNQ2 enhance: potentiators of rat KCNQ2 potassium channel; CHO-K1 KCNQ2, FluxOR thallium flux fluorescence; stronger effect = higher value; 0.54% of 310,000 active; AID 2239, 2010; Potassium voltage-gated channel subfamily KQT member 2 (Rattus norvegicus), O88943; B-score at 10 µM;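 active = fluorescence ratio B-score at least 3 SD of library B-scores, with initial fluorescence B-score within 3 of them, cut at about 5.3 in these data; same plate scores as AID 2156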;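 note: B-score of peak minus minimum over baseline fluorescence ratio after K+ and Tl+ stimulus; positive B-score means potentiation of KCNQ2 with more thallium influx and brighter signal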
Kir21 conf inh: mouse Kir2.1 channel blockers, retest, confirmation, cell-based, FluxOR thallium flux, duplicate; shares compounds with KCNQ2 enhance; Kir2.1-expressing cells, FluxOR thallium flux fluorescence; stronger effect = lower value; Tl flux remaining, % of negative control (stronger effect = lower value), % at 10 µM; 41% of 2,300 active; AID 2032, 2009;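 active = Primary-screen hit whose thallium flux fell at least 3 control SD below untreated wells in both duplicates, with normal baseline fluorescence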;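 note: 0% = blank wells without stimulus and 100% = stimulated no-compound controls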
HEK293 ctr: counter-screen for Kir2.1 inhibitors: effect in parental HEK293 cells; FluxOR signal as % of negative control (100 = no effect), % at 10 µM; shares compounds with KCNQ2 enhance; FluxOR thallium flux fluorescence; 0% = unstimulated blank wells; AID 2105; 19% of 2,300 active;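 active = dye signal at least 3 control SD above or below untreated wells in both duplicates, raw fluorescence within 3, either direction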;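 note: percent is based on the flux ratio of peak minus minimum fluorescence over baseline F0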
CHO-K1 Tl ctr: nonspecific thallium flux increase in parental CHO-K1, confirmation, counter-screen for KCNQ2 potentiator project, cell-based, FluxOR thallium flux, duplicate | shares compounds with KCNQ2 enhance | parental CHO-K1 cells, FluxOR thallium flux fluorescence; zero = vehicle mean+3SD, 100% = vehicle-minus-blank window | activity increase over 3SD of controls, % at 10 µM | 43% of 1,200 active | AID 2282, 2010;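 active = signal rise of at least 3 SD above the untreated control mean, in both duplicate wells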;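 note: counter screen of KCNQ2 potentiator hits so any rise reflects channel-independent effects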
KCNQ1 sel pot: human KCNQ1 channel potentiation off-target, confirmation, selectivity assay for KCNQ2 potentiator project, cell-based, CHO, FluxOR thallium flux | shares compounds with KCNQ2 enhance | CHO KCNQ1 stable, FluxOR thallium flux fluorescence; beyond 3SD, as % of vehicle-control signal | activation over 3SD threshold, % at 10 µM | 28% of 1,200 active | AID 2283, 2010;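 active = fluorescence ratio rise of at least 3 SD of vehicle wells above their mean, in both replicate wells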;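 note: 0% = vehicle mean plus 3 SD and 100% = vehicle minus unstimulated blank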
KCNQ2 pot conf: rat KCNQ2 channel potentiators, confirmation, cell-based, CHO, FluxOR thallium flux, duplicate | 68% of 1,200 active | CHO-KCNQ2 cells, FluxOR thallium flux fluorescence | shares compounds with KCNQ2 enhance | potentiation, less the hit threshold, % at 10 µM;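 active = fluorescence ratio rising 3 SD or more over the vehicle control mean in both replicates, plus primary screen hit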;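 note: peak minus minimum thallium fluorescence divided by baseline after K/Tl stimulus; 0% = vehicle mean plus 3 SD and 100% = vehicle minus unstimulated blank difference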
Kir21 spec: mouse Kir2.1 channel activation off-target, confirmation, selectivity assay for KCNQ2 potentiator project, cell-based, HEK293, FluxOR thallium flux; activity over 3SD threshold, % at 10 µM; shares compounds with KCNQ2 enhance; AID 2345, 2010; 2% of 1,200 active; HEK293 Kir2.1, FluxOR thallium flux fluorescence;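 active = fluorescence ratio rise of at least 3 SD above the vehicle-control mean, seen in both replicates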;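 note: 0% = vehicle mean plus 3 SD and 100% = vehicle minus no-stimulus blank window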
KCNQ2 W236L pot: potentiators of retigabine-insensitive KCNQ2 W236L, mechanism study for KCNQ2 potentiator project, cell-based, rat KCNQ2 W236L, CHO, automated patch clamp; shares compounds with KCNQ2 enhance; current increase over 3SD of negative controls (%), stronger effect = higher value, % at 25 µM; 10% of 940 active; automated patch clamp current;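 active = current increase at least 3 SD of the untreated controls above them in both duplicate recordings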
* marks the source's active call; other numbers are inactive results; i = inactive; / = no result shown. Sampled rows, rich in hits. Any-hit rate of the full collection: about 1.6%.

SMILES	KCNQ2 inh	KCNQ2 enhance	Kir21 conf inh	HEK293 ctr	others
CC1Cc2cc(/C=C3/SC(=S)NC3=O)ccc2O1 (stereo not given)	i	10*	i	145%*	CHO-K1 Tl ctr=-13;KCNQ1 sel pot=-14;KCNQ2 pot conf=7.8*;Kir21 spec=-31;KCNQ2 W236L pot=4.5%*
CCCCC1(CO)C(=O)N(c2ccccc2)N(c2ccccc2)C1=O	i	0.29	/	/
Fc1ccc(-n2cc(-c3ccccc3)c3c(NN4CCOCC4)ncnc32)cc1	i	0.01	/	/
FC(F)(F)c1ccc2c(c1)[nH]c(=S)n2C1CC1	i	0.73	/	/
O=C(c1ccc(OC2CCN(CCCc3ccccc3)CC2)cc1)N1CCCC1	i	0.48	72%*	i
COc1ccccc1CC(=O)NC1CCCCCC1	i	1.9	/	/
CCOC(=O)c1[nH]c2cc3c(cc2c1NC(=O)CN1CCN(CCO)CC1)OCO3	i	0.31	/	/
O=C(NC1CCN(Cc2ccccc2)CC1)c1cccc(OC(F)F)c1	i	0.15	/	/
CNS(=O)(=O)c1cn(CC(=O)NCc2ccc(N(C)C)cc2)cc1S(=O)(=O)NC	i	0.46	/	/
CC1=C(C(=O)Nc2cccc(C(=O)NC(C)c3ccccc3)c2)SCCO1 (stereo not given)	i	/	/	/
CCN(CC)S(=O)(=O)c1ccc(N2CCCC2)c(NC(=O)CN2C(=O)NC3(CCCC3)C2=O)c1	i	/	/	/
O=C(N/N=C/c1ccc2c(c1)OCO2)C(=O)Nc1cccc(Cl)c1	i	/	/	/
O=C(CCC1CCCCC1)NCCN1C2=NC[C@H](Cc3ccc(O)cc3)N2C[C@H]1Cc1ccc(O)cc1	i	0.57	/	/
COCCN(C(=O)c1ccccc1)c1nc(-c2ccc(OC)cc2)cs1	i	/	/	/
CCn1cc(Br)c(C(=O)NC(=S)Nc2ccc(C(=O)OC)cc2)n1	i	0.86	/	/
CC1=C(C(=O)OC2CCCCCCC2)C(c2cccc(O)c2)NC(=O)N1 (stereo not given)	i	20*	i	i	CHO-K1 Tl ctr=0;KCNQ1 sel pot=-7;KCNQ2 pot conf=82*;Kir21 spec=-19;KCNQ2 W236L pot=29%*
CN(C)C(CNC(=O)c1ccccc1OCc1ccc(Cl)cc1)c1ccco1 (stereo not given)	i	/	/	/
CSc1cccc(NC(=O)N2CCN(C)CC2)c1	i	0.01	/	/
NS(=O)(=O)c1ccc(CCNCc2ccccc2OCc2ccc(F)cc2)cc1	i	0.56	/	/
O=C(NN=C(Cc1ccccc1)Cc1ccccc1)c1ccccc1O	i	1.4	/	/
CC1(C)CC(=O)C(N=Nc2ccc(-c3ccccc3)cc2)=C(O)C1	i	/	/	/
O=C(NCC(c1ccco1)N1CCc2ccccc21)C(=O)Nc1ccccc1F (stereo not given)	i	/	/	/
O=C(NCc1ccc2c(c1)OCO2)c1nc(S(=O)(=O)Cc2ccccc2)ncc1Cl	i	/	/	/
O=C(O)Cc1ccc2c(c1)N(S(=O)(=O)c1cccs1)CC(C(=O)O)O2 (stereo not given)	i	/	/	/
CC(C)(C)CC(=O)Nc1ccc(Nc2ccccc2)cc1	i	6.3*	i	i	CHO-K1 Tl ctr=133*;KCNQ1 sel pot=-21;KCNQ2 pot conf=16*;Kir21 spec=-40;KCNQ2 W236L pot=i
SMILES	KCNQ2 inh	KCNQ2 enhance	Kir21 conf inh	HEK293 ctr	others
CC1=CC(C)(C)n2c(O)c(N=N)c3c(C)ccc1c32	i	5.3*	i	i	CHO-K1 Tl ctr=54*;KCNQ1 sel pot=-9;KCNQ2 pot conf=-15;Kir21 spec=-21
S=c1[nH]cnc2sc(-c3ccccc3)cc12	i	24*	i	i	CHO-K1 Tl ctr=-1;KCNQ1 sel pot=-7;KCNQ2 pot conf=70*;Kir21 spec=-15;KCNQ2 W236L pot=i
CCNC(=S)N1CCN(Cc2ccc3c(c2)OCO3)CC1	i	2.3	/	/
CC(=O)NS(=O)(=O)c1ccc(NC(=O)CSc2ccc(C)cc2)cc1	i	0.02	/	/
O=C(CCCCC(=O)NNC(=O)COc1ccccc1)NNC(=O)COc1ccccc1	i	0.42	/	/
O=C(O)c1ccc(S(=O)(=O)/N=C2\C=C(Nc3ccccc3F)C(=O)c3ccccc32)cc1	i	3.3	/	/
O=C(NC1C2CCCC1CN(C1CC1)C2)c1ccc(Cl)cc1 (stereo not given)	i	/	/	/
C(#CCN1CCCC1)CC(c1ccccc1)c1ccccc1	i	/	40%*	i
O=C(Cc1ccccc1)N/N=C/c1cc(Br)cc(Br)c1O	i	7*	i	i	CHO-K1 Tl ctr=4.9*;KCNQ1 sel pot=-25;KCNQ2 pot conf=-9;Kir21 spec=-36;KCNQ2 W236L pot=i
O=C(O)Cc1ccc(O)c(O)c1	i	/	/	/
Cc1ccc(S(=O)(=O)NCCc2ccccc2)cc1	i	/	/	/
Fc1ccc(CSc2nnc(-c3ccncc3)o2)cc1	i	1.5	/	/
COc1cccc(NC(=O)Cc2nnc(SCC(=O)NC3CCCCC3)n2C)c1	i	0.09	/	/
CNC(=O)NC(=O)CSc1nc2sccc2c(=O)n1-c1ccccc1	i	0.2	/	/
COc1ccc2oc(C(=O)N3CCN(c4ncccn4)CC3)c(C)c2c1	i	0.12	/	/
CCOc1ccc2[nH]c3c(NCC(C)C)ncnc3c2c1	i	1.6	/	/
CNc1c(NS(=O)(=O)c2cc(Cl)ccc2OC)c(=O)oc2ccccc12	i	0.18	/	/
Cn1ccnc1SCC(=O)NC1(C#N)CCCCC1	i	0.88	/	/
CCC(NC(=O)NC1CCCCC1)c1ccccc1 (stereo not given)	i	19*	i	i	CHO-K1 Tl ctr=-18;KCNQ1 sel pot=-13;KCNQ2 pot conf=70*;Kir21 spec=-35;KCNQ2 W236L pot=i
